TDP1 cell CPT = growth inhibition of DT40 Tdp1-/-;hTDP1 cells with camptothecin (screen for TDP1 inhibitors) | AID 686979 | 420,000 tested, 12% active | Potency, µM (titrated, usually from 46.2 µM), hits mostly inhibitors | chicken DT40 Tdp1-/-;hTDP1 cells + 20 nM CPT, ATP luminescence, 48 h; note: nearly all actives have a fitted effect of over 55% in size
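Chicken DT40 Tdp1-/- cells stably complemented with human TDP1 were seeded at 400 cells/well in medium containing 20 nM camptothecin, exposed to pin-transferred compounds, and grown at 37 °C for at least 48 hr. Viability was read as ATP luminescence.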
TDP1 cell noCPT = qHTS for Inhibitors of human tyrosyl-DNA phosphodiesterase 1 (TDP1): qHTS in cells in absence of CPT; DT40 Tdp1-/- hTDP1 cells, no CPT, ATP luminescence, 48 h; Potency, µM (top dose mostly 46.2 µM), usual class: inhibitors; 420,000 tested, 15% active; note: nearly all actives have a fitted effect of over 55% in size
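No-CPT arm: Tdp1-/-;hTDP1 DT40 cells (400/well) plus compounds, incubated ≥48 hr at 37 °C. Readout CellTiter-Glo luminescence.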
RORgamma inh = blocks mouse ROR gamma transcriptional activity | P51450 | Drosophila S2 Gal4-RORgamma UAS-luciferase reporter, 20 h | Potency, µM (top dose mostly 53.6 µM), most hits filed as inhibitors | 310,000 tested, 5.4% active; note: nearly all actives have a fitted effect of over 60% in size
Target sequence (P51450 whole entry, looked up, the tested form may be a part): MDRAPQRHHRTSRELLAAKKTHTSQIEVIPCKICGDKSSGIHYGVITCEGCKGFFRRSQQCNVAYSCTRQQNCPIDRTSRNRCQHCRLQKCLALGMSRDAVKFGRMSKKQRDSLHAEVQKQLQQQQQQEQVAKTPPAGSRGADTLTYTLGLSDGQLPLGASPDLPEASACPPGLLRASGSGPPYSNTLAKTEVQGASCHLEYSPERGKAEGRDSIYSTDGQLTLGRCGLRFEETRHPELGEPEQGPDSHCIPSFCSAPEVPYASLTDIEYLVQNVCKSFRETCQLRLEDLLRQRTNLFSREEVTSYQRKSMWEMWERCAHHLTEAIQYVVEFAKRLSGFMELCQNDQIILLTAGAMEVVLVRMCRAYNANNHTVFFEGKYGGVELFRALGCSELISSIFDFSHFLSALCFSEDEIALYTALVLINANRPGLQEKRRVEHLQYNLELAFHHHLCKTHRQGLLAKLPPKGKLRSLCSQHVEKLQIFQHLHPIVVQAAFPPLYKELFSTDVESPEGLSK
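ROR gamma transcriptional activity was tracked as Gal4-UAS luciferase output in stably transfected Drosophila Schneider cells, with compound added 1 hr before 700 uM copper sulfate induction and a 20 hr ambient-temperature incubation.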
Gal4-VP16 FLuc = counter-screen for ROR gamma inhibitors: Gal4-VP16 reporter. 310,000 tested, 3.5% active. Potency, µM (highest dose often 53.6 µM), actives largely listed as inhibitors. Drosophila S2 Gal4-VP16 UAS-luciferase, luminescence, 20 h;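 note: Gal4-VP16 expression switched on by copper sulfate through the metallothionein promoter; nearly all actives have a fitted effect of over 50% in size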
TDP1 block = blocks human tyrosyl-DNA phosphodiesterase 1 | Q9NUW8 | recombinant TDP1, AlphaScreen DNA substrate cleavage | Potency, µM (titrated, usually from 130 µM), actives largely listed as inhibitors | 350,000 tested, 0.28% active; note: nearly all actives have a fitted effect of over 40% in size
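Here, a 5' biotin and 3' phosphotyrosine-FITC DNA oligonucleotide reports Tdp1 activity: intact substrate bridges AlphaScreen beads, while cleavage leaves a 3' phosphate and drops signal. All incubations at room temperature.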
Each line names hits and unclear results; the compound was inactive in the other large screens. Compounds with a hit are over-represented: about 19% of the library has one in this group of screens. Calls come from the whole dose curve; as a rule, active = well fitted curve in the direction sought with a large enough effect; inconclusive = small, poorly fitted or top-dose-only effect, or another doubt; inactive = no such curve, though single readings can be large; an effect the other way counts as inactive or inconclusive.

COc1ccc(CCN2C(=O)c3[nH]nc(-c4ccccc4O)c3C2c2ccc(OC)cc2)cc1 (centres undefined)	TDP1 cell CPT inconclusive, TDP1 cell noCPT inconclusive (no result: RORgamma inh, Gal4-VP16 FLuc)
CN(C)c1ncnc2c1ncn2[C@H]1CN(Cc2ccccc2)C[C@@H](CO)O1	none (no result: RORgamma inh, Gal4-VP16 FLuc, TDP1 block)
O=C(COc1ccccc1)Nc1ccc(-c2nnc(-c3ccco3)o2)cc1	none
CC(NC(=S)Nc1ccc(Cl)cc1)C(c1ccccc1)N1CCOCC1 (centres undefined)	TDP1 cell CPT inconclusive, RORgamma inh 6.31µM, Gal4-VP16 FLuc 6.31µM
COc1ccccc1NC(=O)/C(=C\c1cccnc1)NC(=O)c1ccc(C)cc1	none
O=C1CCC2S/C(=C/Nc3ccc(C(F)(F)F)cc3)C(=O)N12 (centres undefined)	TDP1 cell CPT inconclusive, TDP1 cell noCPT inconclusive, RORgamma inh 1.26µM, Gal4-VP16 FLuc inconclusive
O=C(CCn1nc(-c2ccccc2)c2ccccc2c1=O)N1CCN(c2ccccc2)CC1	TDP1 cell CPT 16.4µM, TDP1 cell noCPT 23.1µM
NC(=NC(=O)c1ccccc1)N1CCN(C(c2ccccc2)c2ccccc2)CC1	TDP1 cell CPT 20.6µM, TDP1 cell noCPT inconclusive (no result: TDP1 block)
N#C/C(=C/Nc1ccccc1F)S(=O)(=O)c1ccc(Cl)cc1	none (no result: TDP1 block)
O=C(Nc1ccc(NC(=O)c2ccccn2)cc1)C(=O)Nc1ccc2c(c1)OCCO2	RORgamma inh inconclusive
CC(C)n1nnnc1SCC(=O)NC1CCCC1	none (no result: TDP1 block)
O=c1[nH]cnc2c1C(c1ccccc1[N+](=O)[O-])c1c(nc[nH]c1=O)O2	none
COc1ccc(OCC(=O)O/N=C(\N)Cc2ccc(Cl)cc2)cc1	none (no result: TDP1 block)
CCc1c(-c2ccccc2)nc2ccccc2c1C(=O)NC(C)c1ccccc1 (centres undefined)	TDP1 cell CPT inconclusive, TDP1 cell noCPT 23µM (no result: RORgamma inh, Gal4-VP16 FLuc)
Cn1cc(S(=O)(=O)N2CCc3ccccc32)cc1C(=O)NC(C)(C)C	TDP1 cell CPT 3.26µM, TDP1 cell noCPT 2.59µM, Gal4-VP16 FLuc 5.01µM (no result: TDP1 block)
O=S(=O)(O)c1cccc2cccnc12	none (no result: TDP1 cell CPT, TDP1 cell noCPT, RORgamma inh, Gal4-VP16 FLuc)
COc1ccc(N2CCN(C(=O)c3ccc(C)c(Cl)c3)CC2)cc1	TDP1 cell CPT inconclusive, TDP1 cell noCPT 18µM, Gal4-VP16 FLuc inconclusive
CCCSc1ncc(Cl)c(C(=O)Nc2ccc(OC)cc2OC)n1	TDP1 cell CPT inconclusive (no result: RORgamma inh, Gal4-VP16 FLuc)
Cc1ccc(S(=O)(=O)n2c(=O)oc3ccccc32)cc1	none
CCOC(=O)C1=NOC(CNC(=O)C2=NOC(CNC(=O)c3c(-c4ccccc4Cl)noc3C)C2)C1 (centres undefined)	none
O=C(CC(Cc1ccccc1)C(=O)O)Nc1cccc(C(F)(F)F)c1 (centres undefined)	none (no result: TDP1 block)
Cc1ccc(S(=O)(=O)NCCC(=O)N2CCCC(C)C2)cc1 (centres undefined)	none (no result: RORgamma inh, Gal4-VP16 FLuc)
COc1ccc(OC)c(NC(=O)C2CCCN(S(=O)(=O)c3c(C)nn(C)c3C)C2)c1 (centres undefined)	TDP1 cell CPT inconclusive, TDP1 cell noCPT 20.6µM (no result: RORgamma inh, Gal4-VP16 FLuc)
CCS(=O)(=O)c1cc([N+](=O)[O-])c(Sc2ccccc2NC(C)=O)s1	TDP1 cell CPT 3.26µM, TDP1 cell noCPT 5.17µM, RORgamma inh inconclusive, Gal4-VP16 FLuc inconclusive
COc1cc(C2CC(=O)c3c([nH]c(C(=O)OC4CCCC4)c3C)C2)cc(OC)c1OC (centres undefined)	TDP1 cell CPT 1.6µM, TDP1 cell noCPT 1.8µM (no result: RORgamma inh, Gal4-VP16 FLuc)
C=C(C)c1cccc(C(C)(C)NC(=O)NCc2ccncc2)c1	RORgamma inh inconclusive, Gal4-VP16 FLuc inconclusive
CCOC(=O)C1=CC[C@@H](c2ccccc2Cl)N(S(=O)(=O)c2ccc(C)cc2)[C@H]1C(=O)OCC	TDP1 cell CPT inconclusive, TDP1 cell noCPT 20.6µM (no result: RORgamma inh, Gal4-VP16 FLuc)
O=C1CCCN1C(=O)CSc1ncnc2sccc12	TDP1 block 50µM (no result: RORgamma inh, Gal4-VP16 FLuc)
CCCC(C(=O)NC1CCCC1)N(Cc1ccccc1Cl)C(=O)c1snc(C(N)=O)c1N (centres undefined)	none
CCCC(=O)OCC(=O)Nc1ccccc1Sc1ccccc1	none
O=C(c1ccccc1)C(CCC(CN1CCOCC1)C(=O)c1ccccc1)CN1CCOCC1 (centres undefined)	TDP1 cell CPT 0.73µM, TDP1 cell noCPT 1.5µM, RORgamma inh inconclusive, Gal4-VP16 FLuc 7.9µM
O=C(COc1ccccc1F)Nc1nnc(SCc2cc(=O)c3ccccc3[nH]2)s1	TDP1 cell CPT inconclusive, TDP1 cell noCPT inconclusive (no result: RORgamma inh, Gal4-VP16 FLuc)
CCOc1cc(/C=C(\C#N)c2nc3ccccc3[nH]2)ccc1OC(C)C(=O)O (centres undefined)	none (no result: TDP1 block)
O=C1CCc2cc(NS(=O)(=O)c3ccccc3)cc3c2N1CC3	none (no result: RORgamma inh, Gal4-VP16 FLuc, TDP1 block)
CC(C)OCCCNc1sc(S(=O)(=O)c2ccccc2)nc1S(=O)(=O)c1ccc(Cl)cc1	TDP1 cell CPT inconclusive, TDP1 cell noCPT 18µM (no result: RORgamma inh, Gal4-VP16 FLuc)
COc1ccc(NC(=O)c2ccc(NC(=O)COC(=O)CC(NC(=O)c3ccccc3Cl)c3ccccc3)cc2)cc1 (centres undefined)	TDP1 cell CPT inconclusive
Cc1cc(C)c(S(=O)(=O)ON2C(=O)c3ccccc3C2=O)cc1C	TDP1 cell CPT 2.6µM, TDP1 cell noCPT 3.3µM, RORgamma inh 14µM, Gal4-VP16 FLuc 16µM
CCCn1c(=N)n(CC(O)COc2ccc(C)cc2)c2ccccc21 (centres undefined)	TDP1 cell CPT 4.61µM, TDP1 cell noCPT 5.17µM, Gal4-VP16 FLuc inconclusive
Cc1ccc(S(=O)(=O)N2C[C@@H]3CCCC[C@@H]3[C@@H](C)[C@H]2c2cn(Cc3ccccc3)c3ncccc23)cc1	TDP1 cell CPT 11.6µM, TDP1 cell noCPT inconclusive (no result: RORgamma inh, Gal4-VP16 FLuc)
O=C(COC(=O)C12CC3CC(CC(Br)(C3)C1)C2)Nc1cccnc1Cl	TDP1 cell CPT inconclusive
CCCOc1ccc(C(=O)NNC(=S)NC(=O)CC)cc1	TDP1 cell CPT 4.6µM, TDP1 cell noCPT 2.6µM
CCCCCCn1c(=O)n2n(c1=O)[C@@H]1CN(S(=O)(=O)c3ccc(C)cc3)C[C@]1(O)[C@@H](OC(=O)NCC1CCCCC1)C2	TDP1 cell CPT inconclusive, TDP1 cell noCPT 16µM (no result: RORgamma inh, Gal4-VP16 FLuc, TDP1 block)
CCN(CC)CCn1c(=N)n(CC(O)COc2ccccc2)c2ccccc21 (centres undefined)	TDP1 cell CPT inconclusive, TDP1 cell noCPT 18.4µM
CCN(c1ccccc1)S(=O)(=O)c1ccc(Cl)c(NC(=O)CN2C(=O)NC3(CCCC3)C2=O)c1	TDP1 cell CPT inconclusive, TDP1 cell noCPT 18µM
CCn1cc([N+](=O)[O-])c(C(=O)Nc2nc(-c3ccc(C)c(C)c3)c(C)s2)n1	TDP1 cell CPT inconclusive
CCOc1ccc(N(C)S(=O)(=O)c2cc(-c3cc(C)no3)ccc2OC)cc1	TDP1 cell CPT 23.1µM, TDP1 cell noCPT 14.6µM

Assay outcomes from PubChem BioAssay.
